CYP2C19 activ – human CYP2C19 activators, primary screen, biochemical, luminescence. Cytochrome P450 2C19 (Homo sapiens), P33261. recombinant CYP2C19, luciferin-H EGE luminescence; hits give high values; 0 = fully inhibited enzyme, 1 = untreated enzyme. activation factor at 5 µM. 96,000 tested, under 10 active;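 active means activation factor of at least 2 at 5 µM in the primary screen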
CYP2C19 inh – blockers of cytochrome P450 2C19 activity – biochemical, luminescence, ADME assay, primary screen. inhibition, % at 5 µM. P33261. actives 21% (n = 96,000). CYP2C19 Supersomes, luciferin-H EGE luminescence, 30 min. AID 778, 2007;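 active means CYP2C19 inhibition above a set limit at 5 µM in the primary screen, cut at about 50% in these data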
CYP2C9 act – human CYP2C9 activators, primary screen, biochemical, luminescence | activation factor at 5 µM | recombinant CYP2C9, luciferin-H conversion; hits give high values; factor 1 = untreated enzyme, 0 = blocked | actives 1.4% (n = 96,000);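 active means activation factor of 2 or more for CYP2C9 at a 5 µM dose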
Target sequence (P11712 whole entry, looked up): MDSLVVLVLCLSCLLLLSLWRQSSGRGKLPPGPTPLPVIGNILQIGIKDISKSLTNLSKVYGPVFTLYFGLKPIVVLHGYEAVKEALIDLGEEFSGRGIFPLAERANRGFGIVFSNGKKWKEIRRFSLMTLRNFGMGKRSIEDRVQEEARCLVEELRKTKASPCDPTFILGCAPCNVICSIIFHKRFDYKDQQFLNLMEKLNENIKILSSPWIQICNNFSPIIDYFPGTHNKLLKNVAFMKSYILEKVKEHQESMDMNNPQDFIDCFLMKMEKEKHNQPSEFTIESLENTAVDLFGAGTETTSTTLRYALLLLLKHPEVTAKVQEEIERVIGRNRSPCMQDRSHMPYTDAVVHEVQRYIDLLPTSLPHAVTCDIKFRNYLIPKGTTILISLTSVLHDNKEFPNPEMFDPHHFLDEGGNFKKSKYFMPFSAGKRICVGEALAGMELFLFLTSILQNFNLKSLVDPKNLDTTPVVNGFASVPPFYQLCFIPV
CYP2C9 inhib – blockers of cytochrome P450 2C9 activity – biochemical, luminescence, ADME assay, primary screen. P11712. CYP2C9 Supersomes, luciferin-H conversion. inhibition, % at 5 µM. actives 20% (n = 96,000);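 active means blocking of liver enzyme CYP2C9 beyond about 50% at 5 µM, limit read from the data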
PostGolgi ctrl – growth inhibition of yeast control strain, primary screen, counter-screen for post-Golgi transport modulator project; actives 5% (n = 98,000); efflux-deficient yeast background strain, growth absorbance A615, 16 h; inhibition, % at 10 µM
PostGolgi yeast – phenotypic screen on post-Golgi transport, primary screen | post-Golgi transport phenotypic cell assay | actives 0.9% (n = 98,000) | inhibition, % at 10 µM;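 further: yeast cells grown in 1536-well plates; yeast grown about 18 h at 30C before absorbance read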
Hits are given with their value; n = inactive; x = no result shown. In the library only some 32% were active in any assay of this set; here they are far more common. Unless noted, no stated cut-off is given here; in the data, active means inhibition above about 30%; inactive means the rest.

SMILES	CYP2C19 activ	CYP2C19 inh	CYP2C9 act	CYP2C9 inhib	PostGolgi ctrl	PostGolgi yeast
CCN1C(c2ccc(F)cc2)=CS/C1=C(\C#N)c1nnc2n1-c1ccccc1SC2	n	n	2.3	n	n	n
CC1=CC(C)(C)N(C(=O)CSc2nnc(N)s2)c2cc(C)c(C)cc21	n	77	n	70	n	n
O=C1OCCC1Sc1nnc(-c2ccc3c(c2)OCO3)n1-c1ccccc1 (stereo not given)	n	n	n	n	n	n
O=C(O)C1C2C=CC(C3CC23)C1C(=O)N1CCc2ccccc21 (stereo not given)	n	n	n	n	n	n
CCC1Oc2ccc(C)cc2N(CC(=O)NCC2COc3ccccc3O2)C1=O (stereo not given)	n	93	n	n	x	n
Cc1onc(-c2ccccc2)c1C(=O)Nc1nc2c(s1)CCCC2	n	n	n	n	34	n
COc1ccccc1NC(=O)c1[nH]c(C)c(C(C)=O)c1C	n	n	n	79	n	n
CC1CCCN(Cc2nc3c(c(=O)n(C)c(=O)n3C)n2CCc2ccccc2)C1 (stereo not given)	n	n	n	n	n	n
Cc1ccc(C)c(N(C(=O)Cn2nnc3ccccc32)C(C(=O)NC(C)(C)C)c2ccsc2)c1 (stereo not given)	n	n	n	n	n	n
O=S(=O)(Cc1ccccc1Cl)N1CCCCC1	n	60	n	n	n	n
COC(=O)CCCCCc1ccc(C(C)=O)s1	n	n	n	n	n	n
COC(=O)c1sccc1NC(=O)C1CC2CCC1C2 (stereo not given)	n	n	n	n	n	n
Cc1ccccc1Cn1c(CN2CCN(c3ccc(F)cc3)CC2)nc2c1c(=O)n(C)c(=O)n2C	x	x	x	x	n	n
COc1ccc(NC(=O)CS(=O)CC(=O)Nc2cc(Cl)ccc2OC)cc1 (stereo not given)	n	n	n	n	n	n
S=C(c1ccc(Br)cc1)N1CCN(Cc2ccccc2)CC1	n	n	n	n	33	n
C=CCOC(=O)/C(=C\c1cccc2ccccc12)NC(=O)c1ccccc1	n	82	n	78	n	n
Cc1csc(SCC(=O)Nc2ccc(Cl)cn2)n1	n	86	n	59	n	n
Cc1ccc(-n2c(C)cc(C(=O)CSc3n[nH]c(N)n3)c2C)cc1	n	n	n	n	n	n
COc1cccc(CNC2CCCC2)c1	n	n	n	n	n	n
Cc1ccc2c(c1)NCC(C(=O)NC1CCCCC1)O2 (stereo not given)	n	59	n	n	n	n
CCc1nc(N2CCN(C(=O)c3ccccc3)CC2)c(C#N)c2c1COC(C)(C)C2	n	75	n	77	n	n
Cc1ccccc1NC(=S)N(CCN(C)C)C(C)c1ccccn1 (stereo not given)	n	n	n	n	n	n
CCc1c(C)c(C#N)c2nc3ccccc3n2c1NCCN(C)C	n	n	n	n	42.0	n
O=C(Nc1ccc(OCC(F)(F)C(F)F)c(C(F)(F)F)c1)c1ccccc1O	n	n	n	n	85.2	n
O=C(O)CCC(=O)Nc1ccc2c(c1)oc1ccccc12	n	n	n	n	n	n
SMILES	CYP2C19 activ	CYP2C19 inh	CYP2C9 act	CYP2C9 inhib	PostGolgi ctrl	PostGolgi yeast
COc1ccc(C)cc1NC(=O)CN(c1ccc(F)cc1)S(C)(=O)=O	n	n	n	65	n	n
COc1nnnc2c1sc1nc(N3CCOCC3)c3c(c12)CC(C)(C)OC3	n	n	n	n	x	x
O=C(NCC1CCCCC1)c1ccco1	n	66.4	n	n	n	n
Cc1ccc(OS(=O)(=O)c2ccccc2)c(/C=N/N=C2\NC(=O)C(C)S2)c1 (stereo not given)	x	x	x	x	41	n
Cc1ccc(S(=O)(=O)c2nc(-c3cccs3)oc2SCC(N)=O)cc1	n	n	n	n	n	n
COC(=O)CN(C(=S)Nc1ccc(F)cc1)C1CC(=O)N(c2ccc(OC)cc2)C1=O (stereo not given)	n	93	n	62	n	n
CC(C)NC(=O)c1onc(CSc2ccc(F)cc2)c1C(=O)O	n	n	n	n	n	n
CCOC(=O)C1CCN(c2c(Nc3ccc4c(c3)OCCO4)c(=O)c2=O)CC1	n	n	n	n	n	n
O=C1CCn2nc(-c3ccc(Cl)cc3)cc2N1	n	n	n	n	n	n
CC(c1ccccc1)N1CCn2c(nc3cc(NC(=O)NC4CCCCC4)ccc32)C1 (stereo not given)	n	n	n	n	n	n
CCOC(=O)C1CCN(CCC(=O)Nc2cccc(Cl)c2)CC1	n	52	n	75	n	n
CC(C)CC(=O)NCCNC(=O)c1cc(OCC(F)(F)F)ccc1OCC(F)(F)F	n	n	n	87.2	n	n
CCN(CC)Cc1nc2c(c(=O)[nH]1)C1(CCCCC1)Cc1ccccc1-2	n	n	n	n	32	n
O=C(NCc1ccco1)C1CCCN(S(=O)(=O)c2cccc3cccnc23)C1 (stereo not given)	n	70.4	4.1	n	n	n
O=c1c(C(c2nnnn2C2CCCCC2)N2CCCCC2)coc2ccc(Cl)cc12 (stereo not given)	n	52	n	n	87	77
CCc1ccc2oc(-c3cc(N=Cc4cccc(OC)c4O)ccc3O)nc2c1	n	n	n	n	33	n
O=C(NCCC1=CCCCC1)C1CCN(S(=O)(=O)c2cnc[nH]2)CC1	n	78.2	n	96.0	n	n
CCOC(=O)N1CCN(CC(=O)c2c[nH]c3ccc(F)cc23)CC1	n	n	n	51.0	n	n
Cc1ccc(-c2noc(CCC(=O)NCc3ccco3)n2)cc1	n	n	n	n	n	n
Cc1ccc(C(=O)NC(N2CCCC2)C(Cl)(Cl)Cl)cc1 (stereo not given)	n	69	n	n	n	n
CCOC(=O)c1cc(OC(=O)c2cccc([N+](=O)[O-])c2)n(-c2ccccc2)n1	n	n	n	n	n	n
COc1ccc(C(=O)Nc2cc(C(F)(F)F)ccc2-n2cncn2)cc1	n	n	n	n	n	x
NC(=O)c1ncc(C(F)(F)F)cc1Oc1cccc(C(F)(F)F)c1	n	93	n	n	n	n
CC1(C)CC(OC(=O)c2ccccc2)CC(C)(C)N1	n	n	n	n	n	n
CCCCc1n[nH]c2c1C(=O)CC(C)(C)C2	n	n	n	n	n	n
COC(=O)CN(c1ccc(F)cc1)S(=O)(=O)c1ccccc1	n	n	n	n	n	n
CCc1ccc2c(c1)C(c1cccs1)=NNC(c1cccnc1)=N2	n	n	n	n	n	n
